# According to the supplement of paper PMC3334620:
# Whole data set: some 33,000 sequences, median “E-score (-0.5 to 0.5)” near -0.016, cut for the highest 2% near 0.3. The entries come from a sample that favours the highest values as a whole.
# Molecular target: T1, Yer184c (UniProt P39961)
# T1 sequence: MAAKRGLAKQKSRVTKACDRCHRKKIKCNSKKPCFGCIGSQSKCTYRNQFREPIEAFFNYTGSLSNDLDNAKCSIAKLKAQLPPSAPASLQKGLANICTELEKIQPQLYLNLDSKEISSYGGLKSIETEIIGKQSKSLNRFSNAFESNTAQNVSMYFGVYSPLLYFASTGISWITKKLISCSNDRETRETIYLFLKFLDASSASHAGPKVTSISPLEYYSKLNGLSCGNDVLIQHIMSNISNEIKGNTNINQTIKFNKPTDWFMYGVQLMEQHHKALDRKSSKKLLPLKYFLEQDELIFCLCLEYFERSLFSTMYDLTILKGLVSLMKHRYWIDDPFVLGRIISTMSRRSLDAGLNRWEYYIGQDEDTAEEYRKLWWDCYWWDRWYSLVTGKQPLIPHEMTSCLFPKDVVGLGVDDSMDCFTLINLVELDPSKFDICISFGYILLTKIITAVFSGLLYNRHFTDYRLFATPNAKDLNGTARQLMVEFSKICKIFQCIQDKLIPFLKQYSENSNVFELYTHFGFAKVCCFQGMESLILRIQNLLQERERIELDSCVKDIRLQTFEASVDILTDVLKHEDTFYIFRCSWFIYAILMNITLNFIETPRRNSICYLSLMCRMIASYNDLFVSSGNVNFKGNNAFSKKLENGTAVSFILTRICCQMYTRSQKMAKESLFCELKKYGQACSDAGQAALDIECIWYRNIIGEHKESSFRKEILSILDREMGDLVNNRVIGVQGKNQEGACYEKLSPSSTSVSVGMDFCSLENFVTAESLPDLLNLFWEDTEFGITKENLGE
# Experiment: PBM E-score (8-mer binding enrichment) (E-score (-0.5 to 0.5)); higher = stronger / more preferred TF binding
# Settings: protein concentration: 100 nM; construct: GST-full length
# Procedure: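 Universal 'all 10-mer' protein binding microarrays (Agilent AMADID 015681) probed with GST-tagged S. cerevisiae TFs (full-length or DBD) made by in vitro transcription/translation (PURExpress), about 100-200 nM. Bound TF was detected with fluorescent anti-GST. Each ungapped 8-mer (which stands for itself and its reverse complement) is scored by the PBM enrichment score (E-score), a modified Wilcoxon-Mann-Whitney statistic from -0.5 to +0.5, computed with the Universal PBM Analysis Suite. Scale: above 0.35 generally sequence-specific binding.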
row,Sequence,PBM E-score
1,CCGGTAAA,0.321
2,CTTCCTGC,-0.314
3,CCGAATTC,0.334
4,CATGCAAC,-0.00764
5,AGCCGAGG,0.336
6,GGCTGCGA,-0.00955
7,TCCGTTAA,0.305
8,TAGATGGA,-0.162
9,CGGCAAGA,0.317
10,AGAGGTTG,-0.19
11,CAATGGAG,-0.164
12,AGCTGGAC,-0.0983
13,GTTTTAAA,0.131
14,CAGTTAGA,-0.0352
15,TGTTGTAA,0.148
16,ATTTCGGA,0.348
17,GCTGCCGA,0.292
18,ACGGATTA,0.183
19,AAAATGTA,-0.017
20,ACGGCACG,0.194
21,CGGCGATC,0.312
22,AGCTTAAT,0.201
23,TATAAATA,0.266
24,GACCCGGA,0.212
25,CGGCTAAA,0.327

row,Sequence,PBM E-score
1,CCGCCGCG,0.172
2,ACGAATAA,0.0316
3,ATATTTCA,0.201
4,CCGCCGTA,0.075
5,CTTGGTCC,0.0693
6,ACGGCACA,0.0865
7,GTACGAGA,-0.1
8,GGGTAGAA,-0.0545
9,AGTATATC,0.155
10,TGGGAAAA,-0.0424
11,ACTCTGGC,-0.105
12,ACCGAACT,0.306
13,CGGGGAAA,0.15
14,GCCCCGGA,0.234
15,TGACTACA,-0.022
16,CGTGCTGC,-0.0543
17,ATTTCGCA,0.24
18,GGGAGATA,-0.161
19,AGCTCCGA,0.251
20,GTGCCGGA,0.305
21,GGCCGGAC,0.294
22,CCGAACAA,0.322
23,CAAAATGA,0.0065
24,AATTCCGG,0.387
25,ACCGGATC,0.229

row,Sequence,PBM E-score
1,CACCCGGC,0.15
2,AGTAGCCG,0.198
3,AGTCCGAG,0.268
4,ACGCGGTA,-0.105
5,ACTCGGAC,0.208
6,ATCTCCAG,-0.0032
7,CTAGTGAG,-0.0187
8,GTTCCGGA,0.438
9,ACGGATGA,0.0817
10,AAATCAAA,0.13
11,GATAGCGC,-0.051
12,AGGTTATC,-0.0359
13,GTCGGCAA,0.263
14,CAATTCCC,0.178
15,AATACCGC,0.0781
16,CGGCCGTA,0.311
17,CTTGGATC,-0.0713
18,TCGGTAAA,0.296
19,CTACGGAA,0.205
20,AGGATAAC,-0.197
21,CTCGGCAA,0.319
22,CCTCTTCA,-0.18
23,CATCCGTC,-0.0104
24,AGTTGTAG,0.0893
25,AATAATAT,0.333

row,Sequence,PBM E-score
1,GTACAATA,0.188
2,ATACCCGA,0.111
3,AATCTAAT,0.0331
4,GGGAACAA,0.158
5,AAGTGATA,-0.118
6,ACCGGAGG,0.144
7,CGGACCGA,0.402
8,AGTTCGAT,-0.0396
9,ATGGAATA,0.127
10,CCGGACGA,0.323
11,CGATAGCA,-0.114
12,TCTCTTAA,0.126
13,AGCGGCCG,0.315
14,ATGCCGCA,0.124
15,CTTTATAA,0.0517
16,GAACACCC,-0.0175
17,AATGGTTA,-0.0173
18,GATCCGCA,0.0531
19,ATCCTATG,-0.0991
20,ACTCGGAT,0.268
21,CGGTATTA,0.251
22,CACAGAAC,-0.13
23,GCCCGCAC,-0.0678
24,AAACCGGC,0.313
25,ATGCCAAA,-0.0656

row,Sequence,PBM E-score
1,ATCTCTTC,0.0858
2,GGCGGAAA,0.108
3,ATGCCGAG,0.346
4,AACGGTAC,0.187
5,AAGAGAAT,0.0316
6,CTCTCGTA,-0.204
7,AGGTAGAA,-0.0769
8,AAAAACAG,0.115
9,AGTTAGTG,0.00554
10,CGGACCAG,0.185
11,AATATATA,0.267
12,AGGCCGTA,0.178
13,ATCGGCAT,0.267
14,ATACTCTG,0.006
15,ATCGCCGA,0.365
16,ACGTTGCC,-0.14
17,ATCGCCGC,0.206
18,CGATATTA,0.343
19,CGCTGCAA,0.0112
20,AACACCGC,-0.13
21,GTATCTTA,0.197
22,ACACTCCA,-0.127
23,TAAATCCA,0.00272
24,ATGCCGTG,0.115
25,ATTCCCGA,0.162

row,Sequence,PBM E-score
1,ATCCGAGG,0.182
2,AAGCACCA,-0.224
3,CCCGGCAA,0.335
4,CAGGTATA,-0.163
5,GCTACAGA,-0.185
6,GGCCGAAC,0.305
7,CGGTAAAA,0.305
8,CTCATTAA,0.067
9,GGCCTGGA,-0.213
10,GGGTCAAA,0.0026
11,CCGAATTA,0.231
12,CGGAAAAA,0.394
13,CATCGGCC,0.115
14,CATCTTGC,0.0249
15,CACTAGTC,-0.184
16,GCGCCGCA,0.166
17,CATCCGGC,0.358
18,ATAATTAG,0.203
19,ATATAAAA,0.278
20,CTTGGTGA,-0.0525
21,ATCACGGC,0.197
22,GCCGAGGC,0.386
23,GCTTCGGA,0.304
24,AAACTCCG,0.319
25,ACCGGCAC,0.363

row,Sequence,PBM E-score
1,CGTCCGTA,0.0308
2,AACTCGGC,0.273
3,CATGCCTA,-0.261
4,TAAGCTAA,0.138
5,AGTATCCA,-0.00531
6,GTCCGGCA,0.285
7,GTAAGCGA,0.00236
8,CAACCGCA,0.0386
9,CAGGGGAA,-0.196
10,ACCCAACC,-0.191
11,CCGCGGAG,0.333
12,CTCTTATA,0.145
13,ATTCGGAC,0.349
14,AACGGAAC,0.333
15,CTCCCACA,-0.184
16,AAAGCGTT,-0.0919
17,AGTATCCG,0.332
18,ATTTCCCA,0.107
19,ATCAGCAG,0.0226
20,ACGGCCCG,0.146
21,AGCGCCAA,-0.231
22,GGTCCGCA,0.151
23,CCGGCGAA,0.35
24,CGGCCGCC,0.209
